From PubChem
Hits are enriched below; roughly 3.9% of the tested compounds scored in any of these assays.
ATXN2 expr inh: reduces ATXN2 reporter expression in HEK-293 cells. HEK-293 ATXN2-luciferase reporter, luminescence, 24 h. Potency, µM (top dose mostly 57 µM), for the others: at the top dose activity change, negative = inhibition, hits mostly inhibitors. 360,000 tested, 0.72% active; also: % is scaled to controls: 0 for no effect and ±100 for the full control effect; nearly all actives have a fitted effect of over 55% in size
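qHTS (up to 57 uM final) was run with 24 h compound exposure of reporter cells at 37 °C. Each well was multiplexed: SteadyGlo luminescence measured ATXN2-luciferase expression after a fluorogenic Gly-Phe-AFC viability readout (25 uM final).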
HepG2 tox-1: counter-screen for TGF-b inhibitors: cytotoxicity in HepG2 cells. HepG2 CAGA-GFP viability, ATP luminescence, 18 h. AID 588856. 410,000 tested, 0.76% active. Potency, µM (doses to about 46.1 µM), inactives show at the top dose activity change, negative = cytotoxicity, hits mostly cytotoxic
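HepG2 CAGA-GFP cells (1000/well, DMEM with 1% FBS) received compound, then TGF-beta at 500 pg/mL final, and were incubated 18 hours at 37 degrees C. Viability was read by CellTiter-Glo luminescence. Media-only wells were set as complete cell-killing and DMSO as no toxicity.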
HT1080-NT tox: kills 2HG-producing HT-1080-NT fibrosarcoma cells; 360,000 tested, 1.6% active; HT-1080-NT fibrosarcoma viability, CellTiter-Glo ATP luminescence, 48 h; Potency, µM (series often up to 46.1 µM), without a hit: at the highest dose activity, negative = less viability, usual class: cytotoxic;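 also: NT is the 2HG producing partner of a matched IDH1 knockdown line; 0% = DMSO-treated cells and -100% = media-only wells without cells; nearly all actives have a fitted effect of over 55% in size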
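750 cells/well, RPMI + 5% FBS; 2 h settle, compound pin-transfer, 48 h at 37 degrees C. CellTiter-Glo 10 min RT, luminescence. Normalized to DMSO and media-only wells.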
TGFb inhibitor: blocks TGF-b signaling | HepG2 CAGA-GFP TGF-b/SMAD3 reporter, GFP fluorescence, 18 h; TGF-beta stimulated, 500 pg/mL final | Potency, µM (doses to about 46.1 µM), for inactives: at the highest dose activity, negative = inhibition, hits mostly inhibitors | 410,000 tested, 1.2% active; also: % is scaled to controls: 0 for no effect and ±100 for the full control effect; nearly all actives have a fitted effect of over 65% in size
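HEPG2 CAGA-GFP reporter cells (1000/well, DMEM with 1% FBS) received compounds, then recombinant TGF-beta at 500 pg/mL final for 18 hours at 37 degrees C. Per-cell GFP summed per well was normalised to unstimulated and stimulated DMSO controls before curve fitting.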
HT1080 IDH1KD tx: kills HT-1080 cells with IDH1 knockdown | 360,000 tested, 2% active | Potency, µM (titrated, usually from 46.1 µM), inactives show at the top dose activity, negative = toxicity, most hits filed as cytotoxic | HT-1080 IDH1 knockdown viability, ATP luminescence, 48 h;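 also: 0% = DMSO wells and -100% = cell-free medium wells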
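CellTiter-Glo luminescence after 48 h compound exposure at 37 degrees C of IDH1-knockdown HT-1080 cells in 5% FBS RPMI. %Activity scaled between DMSO wells and cell-free media wells, with curves fitted and assigned curve classes.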
S2 tox: reduces viability in counter-screen for ATXN expression inhibitors; AID 651635; 400,000 tested, 0.49% active; S2 cells (HEK-293 line with an ATXN2-luciferase reporter) viability, CellTiter-Fluor protease fluorescence, 24 h; Potency, µM (doses to about 56.7 µM), usual class: cytotoxic; also: nearly all actives have a fitted effect of over 40% in size
TGFb confirm: TGF-b pathway inhibition, cherry-pick retest; AID 720534; HepG2 CAGA-GFP TGF-b reporter, GFP fluorescence, 18 h; cells stimulated with TGF-beta, 500 pg/mL; 1,600 tested, 63% active; Potency, µM (highest dose often 46.1 µM), without a hit: top-dose activity, negative = inhibition, usual class: inhibitors; shares compounds with TGFb inhibitor; also: % is scaled to controls: 0 for no effect and ±100 for the full control effect; nearly all actives have a fitted effect of over 65% in size
HepG2 tox-2: counter-screen for TGF-b inhibitors: cytotoxicity in HepG2 cells; Potency, µM (top dose mostly 46.1 µM), inactives show at the highest dose activity, negative = cytotoxicity, usual class: inhibitors; HepG2 CAGA-GFP viability, ATP luminescence, 18 h; cells stimulated with TGF-beta, 500 pg/mL; shares compounds with TGFb inhibitor; 1,600 tested, 27% active; also: % is scaled to controls: 0 for no effect and ±100 for the full control effect; nearly all actives have a fitted effect of over 70% in size
CCL64 TGFb inh: blocks TGF-b signaling in CCL64 reporter cells; Potency, µM (highest dose often 46.1 µM), inactives show at the highest dose activity, negative = inhibition, usual class: inhibitors; 1,600 tested, 41% active; CCL64 CAGA-GFP reporter, TGF-b stimulated, GFP fluorescence, 18 h; shares compounds with TGFb inhibitor; AID 720536; also: nearly all actives have a fitted effect of over 65% in size
TGFb COP inh: TGF-b inhibition validated with COP promoter; shares compounds with TGFb inhibitor; HepG2 COP-GFP TGF-b reporter, GFP fluorescence, 18 h; cells stimulated by added recombinant TGF-beta; Potency, µM (doses to about 46.1 µM), for inactives: at the highest dose activity, negative = inhibition, hits mostly inhibitors; 1,600 tested, 3% active; AID 720537; also: nearly all actives have a fitted effect of over 70% in size
* marks the source's active call; other numbers are inactive results; i = inactive; ? = inconclusive; · = no result shown. Calls follow the shape of the dose curve; as a rule, active = well fitted curve in the direction sought with a large enough effect; inconclusive = small, poorly fitted or top-dose-only effect, or another doubt; inactive = no such curve, though single readings can be large; an effect the other way counts as inactive or inconclusive. Potency is read from the fitted curve at half-maximal effect.

SMILES | ATXN2 expr inh | HepG2 tox-1 | HT1080-NT tox | TGFb inhibitor | HT1080 IDH1KD tx | S2 tox | TGFb confirm | HepG2 tox-2 | CCL64 TGFb inh | TGFb COP inh
Cc1cc[n+](CC[n+]2ccc(C)cc2)cc1 | 5% | -1% | 6% | 2% | 0% | i | · | · | · | ·
Cc1cnc(NC(=O)c2cccs2)s1 | 32% | -23% | -29% | -22% | -25% | i | · | · | · | ·
O=C(Oc1c(CN2CCOCC2)cc(Cl)c2cccnc12)c1ccccc1 | 8.9µM* | 2.8µM* | ? | 2.8µM* | 10µM* | 11µM* | -6% | ? | ? | 4%
CC(=O)NCCNc1nc(NCc2ccccc2)nc2ccsc12 | 16% | 7% | -16% | ? | 3% | i | · | · | · | ·
O=C(N=Nc1c(O)[nH]c2ccc(Br)cc12)c1ccccc1-n1cccc1 | ? | -22% | 2.8µM* | ? | 2.2µM* | · | 7.3µM* | ? | 18µM* | 45%
CNc1nc(NCc2ccc(C)cc2C)c2sccc2n1 | ? | -7% | ? | 11µM* | ? | ? | 16µM* | ? | ? | 68%
O=C(CSc1nnc(CCc2ccccc2)n1-c1ccc(Cl)cc1)NCc1ccccc1 | 3% | -10% | -1% | 11µM* | -4% | i | ? | -23% | ? | -3%
CCn1c(N2CCN(Cc3ccc([N+](=O)[O-])cc3)CC2)nc2ccccc21 | · | -20% | -3% | ? | -8% | i | · | · | · | ·
C/C(=N\NC(=O)COc1ccccc1-c1ccccc1)c1ccccn1 | ? | -18% | ? | 11µM* | ? | · | 9.2µM* | ? | ? | -8%
CN1CCN(c2ccc(NC(=O)c3ccc([N+](=O)[O-])o3)cc2Cl)CC1 | -27% | -64% | 5.8µM* | 10µM* | 12µM* | 20µM* | 8.2µM* | 16µM* | 23µM* | 16%
COc1ccc(/C=N/Nc2nc3ccccc3[nH]2)cc1OC | 45% | -24% | -16% | -28% | -23% | i | · | · | · | ·
CO[C@@H]1[C@@H](O[C@@H]2O[C@H](C)[C@@H](O[C@H]3C[C@@](C)(O)[C@@H](OC(=O)CC(C)C)[C@H](C)O3)[C@H](N(C)C)[C@H]2O)[C@@H](CC=O)C[C@@H](C)[C@@H](O)/C=C/C=C/C[C@@H](C)OC(=O)C[C@H]1O | · | · | · | · | · | i | · | · | · | ·
CCOc1ccc(NC(=O)c2cnccn2)cc1 | ? | -10% | -3% | -11% | -14% | i | · | · | · | ·
CCOc1ccc(CCN2C(=S)N([C@@H](Cc3ccc(O)cc3)CN3CCC[C@@H]3CN3C(=S)NC[C@@H]3Cc3ccccc3)C[C@@H]2Cc2ccc(O)cc2)cc1 | 0% | -1% | ? | 8.9µM* | ? | ? | 6.5µM* | ? | 5.8µM* | 44%
Cc1ccc(NC(=O)C(=O)NN)cc1 | 14% | -10% | -4% | -12% | 3% | i | · | · | · | ·
O=C(/C=C/c1cccc([N+](=O)[O-])c1)c1cccs1 | ? | -37% | 10µM* | 8.9µM* | 16µM* | ? | 12µM* | 18µM* | 5.8µM* | 23%
Cc1nnc(SC(=O)N2c3ccccc3Sc3ccccc32)s1 | 25µM* | -104% | 8.9µM* | 7.1µM* | 7.1µM* | · | 12µM* | 15µM* | 3.3µM* | ?
O=C(/C=C/c1ccc2c(c1)OCO2)Nc1nncs1 | -22% | -43% | ? | ? | 1µM* | i | · | · | · | ·
Cc1ccc(NC(=O)C2(C)CCN2C(=O)Cc2ccccc2)cc1C (stereo unspecified) | -4% | 2% | 9% | 4% | 6% | i | · | · | · | ·
CC(C)(C)c1cc(C(c2cccnc2)N2CCN(CCO)CC2)cc(C(C)(C)C)c1O (stereo unspecified) | ? | 13µM* | 6.3µM* | 7.9µM* | 5µM* | · | 5.2µM* | 15µM* | 4.6µM* | ?
CCOC(=O)c1ccn(-c2nc(-c3cccc(OC)c3)cc(C(F)(F)F)n2)n1 | ? | -2% | · | 1% | · | ? | · | · | · | ·
CCS(=O)(=O)NCc1c(C)ncc2c1CCN(C(=O)c1ccc(F)cc1)C2 | · | · | · | · | · | i | · | · | · | ·
COc1ccc(C)cc1N=Nc1ccc(O)c2ncccc12 | · | -34% | ? | 7.1µM* | ? | i | 6.5µM* | -16% | 2.3µM* | 8%
CN(C(=O)CSc1nc2ccccc2n1CC(=O)N(C)C1CCCCC1)c1ccc(F)cc1 | -2% | -14% | · | -5% | · | ? | · | · | · | ·
CC1(NC(=O)CCc2ccccc2)CCN(CCCc2ccccc2)C1=O (stereo unspecified) | 12% | -18% | 6% | -15% | 14% | i | · | · | · | ·
SMILES | ATXN2 expr inh | HepG2 tox-1 | HT1080-NT tox | TGFb inhibitor | HT1080 IDH1KD tx | S2 tox | TGFb confirm | HepG2 tox-2 | CCL64 TGFb inh | TGFb COP inh
COc1cc(C)nc(NCc2ccccc2)n1 | ? | -28% | 0% | 1% | -11% | i | · | · | · | ·
Cc1ccc(O)c(Nc2c3ccccc3nc3ccccc23)c1 | -37% | -25% | 23µM* | ? | 16µM* | · | · | · | · | ·
CCOC(=O)c1c(NC(=O)C2COc3ccccc3O2)sc2c1CC(C)(C)NC2(C)C (stereo unspecified) | -15% | -46% | ? | -13% | 16µM* | ? | · | · | · | ·
O=C(Nc1ccc2oc(-c3ccncc3)nc2c1)c1ccc([N+](=O)[O-])o1 | 2% | -24% | 6.5µM* | 5.6µM* | 16µM* | ? | 6.5µM* | ? | ? | 16%
COc1ccc(C2(C(=O)NCC3Cc4cccc(-c5nc(C)cnc5C)c4O3)CCCC2)cc1 (stereo unspecified) | · | · | · | · | · | i | · | · | · | ·
Cc1ccc2oc(C(=O)NCC(c3ccc(Cl)cc3)N3CCOCC3)c(C)c2c1 (stereo unspecified) | ? | -1% | · | -10% | · | · | · | · | · | ·
CC(=O)OCC(=O)[C@H]1CC[C@H]2[C@@H]3CC=C4C[C@@H](O)CC[C@]4(C)[C@H]3CC[C@]12C | 7% | -6% | 27% | 4% | 1% | i | · | · | · | ·
